Results from PubChem BioAssay AID1511 (Johns Hopkins Ion Channel Center, 2009).
About 1,600 (0.52%) of roughly 310,000 compounds were called active. This is one part of a sample in which actives are shown more often than they occur. Unmarked numbers belong to inactive results.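 The calls were made as follows: active = activation above the mean of controls blocked by dofetilide plus 5 SD; inactive = the rest.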 Square brackets hold non-standard residues; d marks the D form. Peptide text beside a SMILES is read from it. ξ: configuration not given here. ξM = CSCCC(N)C(=O)O

Molecular target: Voltage-gated inwardly rectifying potassium channel KCNH2 (Homo sapiens) (UniProt Q12809)
Sequence (Q12809 whole entry, looked up): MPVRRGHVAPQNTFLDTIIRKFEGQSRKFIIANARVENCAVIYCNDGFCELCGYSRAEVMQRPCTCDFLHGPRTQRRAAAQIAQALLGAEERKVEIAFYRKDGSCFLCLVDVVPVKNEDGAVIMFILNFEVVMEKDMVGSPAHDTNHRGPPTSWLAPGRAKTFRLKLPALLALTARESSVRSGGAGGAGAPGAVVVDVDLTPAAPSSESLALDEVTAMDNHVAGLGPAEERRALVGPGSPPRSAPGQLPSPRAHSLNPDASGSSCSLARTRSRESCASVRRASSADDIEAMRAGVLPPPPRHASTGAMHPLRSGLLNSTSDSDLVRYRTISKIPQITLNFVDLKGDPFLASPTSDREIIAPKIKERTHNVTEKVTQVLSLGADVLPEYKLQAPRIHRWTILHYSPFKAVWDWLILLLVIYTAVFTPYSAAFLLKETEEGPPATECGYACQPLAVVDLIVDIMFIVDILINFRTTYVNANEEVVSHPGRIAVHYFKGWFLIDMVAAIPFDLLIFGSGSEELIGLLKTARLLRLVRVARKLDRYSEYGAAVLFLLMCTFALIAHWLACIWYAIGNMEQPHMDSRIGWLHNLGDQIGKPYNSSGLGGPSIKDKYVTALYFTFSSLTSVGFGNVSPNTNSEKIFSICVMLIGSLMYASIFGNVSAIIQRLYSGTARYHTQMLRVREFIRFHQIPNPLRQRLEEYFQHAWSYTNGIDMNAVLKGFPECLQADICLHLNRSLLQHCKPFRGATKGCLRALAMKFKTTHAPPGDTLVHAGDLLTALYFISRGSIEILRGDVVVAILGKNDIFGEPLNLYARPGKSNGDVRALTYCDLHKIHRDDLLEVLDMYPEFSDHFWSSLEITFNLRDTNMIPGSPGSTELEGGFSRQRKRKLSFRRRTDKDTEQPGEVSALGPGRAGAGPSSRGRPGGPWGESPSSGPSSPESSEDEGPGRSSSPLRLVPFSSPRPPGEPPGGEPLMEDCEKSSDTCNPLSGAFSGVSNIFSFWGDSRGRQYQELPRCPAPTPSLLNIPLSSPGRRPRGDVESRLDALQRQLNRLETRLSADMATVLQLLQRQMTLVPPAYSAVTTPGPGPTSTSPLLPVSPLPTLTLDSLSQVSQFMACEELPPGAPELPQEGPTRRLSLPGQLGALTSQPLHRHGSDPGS
Assay: compounds relieving dofetilide block of hERG – cell-based, CHO-hERG, FluxOR thallium flux, dofetilide IC70, primary screen (AID 1511);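 also: thallium influx through hERG after potassium depolarization seen as dye fluorescence rise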
Settings: dofetilide IC70 present, at 10 µM, hits give high values

SMILES	activation (rescue from dofetilide block), less the hit threshold
Cc1cccc(NC(=O)c2ccc([N+](=O)[O-])o2)c1	-12.5%
Cc1ccc(NC(=S)NC2CCCC2)cc1	4.71% (active)
Cc1cc(O)c(C2(O)C(=O)Nc3ccccc32)cc1C (configuration not stated)	-4.06%
N#Cc1c(-c2ccccc2)cc(-c2ccccc2)nc1SCC(=O)O	-12.9%
CC(C)C(NC(=O)c1ccc(Cl)cc1)C(=O)O (configuration not stated)	-8.13%
O=C1NC(c2ccccc2)Oc2ccccc21 (configuration not stated)	-10.1%
O=C(COC(=O)c1cnc(Cl)c(Cl)c1)NCc1ccco1	40.4% (active)
O=C(/C=C/c1ccco1)NC(=S)Nc1ccccc1Br	0.92%
CS(=O)(=O)N(CC(=O)NC1CCCC1)Cc1ccc(F)cc1	1.73%
COCCN1C=C2C(=O)C(C)(OC(=O)C3CCCC3)C(=O)C=C2C=C1c1ccsc1 (configuration not stated)	-7.58%
O=C(O)CCCCOn1ccnc1	-8.74%
O=C(CSc1nnnn1C1CCCC1)Nc1ccc2c(c1)OCCO2	6.54% (active)
COc1ccc(CNC(=O)C(C)n2nc(C)c3c(C)n(-c4ccccc4)nc3c2=O)c(OC)c1 (configuration not stated)	-10.8%
CCCCOC(=O)c1ccc(NC(c2ccc(C)cc2)P(=O)(OC)OC)cc1 (configuration not stated)	-14.4%
COc1ccc(C23NCCN2C(=O)c2ccccc23)cc1 (configuration not stated)	-7.58%
Cc1cc(C)c(NC(=O)CS(=O)CC(=O)Nc2cccnc2)c(C)c1 (configuration not stated)	7.98% (active)
Cc1nc2ccc(C(=O)O)cc2[nH]1	6.97% (active)
CCO[C@H]1OC(C(=O)O)=C[C@@H](C2CCCCC2)[C@@H]1CCCO	-4.25%
Cc1cc(Br)ccc1NC(=S)NC1CCCC1	-9.68%
O=C(CCl)Nc1cccc(CP(=O)(c2ccccc2)c2ccccc2)c1	-8.43%
COc1ccc(CCNC(=O)NS(=O)(=O)c2ccc(C)cc2)cc1OC	0.48%
CC(=O)N1CCN(S(=O)(=O)c2ccc(C)c([N+](=O)[O-])c2)C1C(C)C (configuration not stated)	-8.18%
Cc1cccc(NC(=S)NC(=O)c2ccc(Br)o2)c1	17.4% (active)
O=C(CCn1c(=S)[nH]c2cc3c(cc2c1=O)OCO3)NCc1ccc(Cl)cc1	4.99% (active)

SMILES	activation (rescue from dofetilide block), less the hit threshold
CC(=O)Cc1nsc(NC(=O)c2ccc(Cl)cc2Cl)n1	-13.1%
Cc1ccc(NNC(=O)c2c(F)cccc2Cl)cc1Cl	-7.77%
CCOC(=O)CC(=O)CSc1nc(-c2ccccc2)cc(-c2ccc(Cl)cc2)c1C#N	-4.82%
Cc1cc(OCCN2CCCC2)cc(C(C)C)c1	-6.59%
CCOC(=O)c1c(NC(=S)Nc2ccccc2)sc2c1CCN(C)C2	-15.5%
CCN(CC)c1ccc(C(=O)c2cnc(/N=C/N(C)C)s2)cc1	-22%
Cc1cc(C)c2c(n1)sc1c(=O)n(-c3ccccc3)c(=O)[nH]c12	-5.76%
COC(=O)CNC(=O)C(CCSC)NC(C)=O (configuration not stated) (Ac-[ξM]-Gly-OMe)	-1.31%
Cc1ccc(C)c(C(C)NC(=O)C2CCCO2)c1 (configuration not stated)	-6.97%
CCc1nc2sc3c(Cl)ncnc3c2c2c1CCCC2	-13.4%
CCOC(=O)C1CCN(c2c(Nc3cc(C)cc(C)c3)c(=O)c2=O)CC1	-11.1%
Cn1c(SCC(=O)N2CCCC2)nnc1-c1ccc2c(c1)OCO2	-8.24%
N=c1oc2ccccc2cc1C(=O)N/N=C/c1ccccc1	-8.66%
CCOC(=O)c1c(NC(=O)C2(C)Cc3ccccc3C(=O)O2)sc2c1CCCC2 (configuration not stated)	-5.83%
O=C(NC(=S)NC1CCCCC1)c1ccc(Cl)cc1	-1.76%
Cc1cc(NC(=O)CSc2nc3cc(Cl)ccc3c(=O)n2Cc2ccco2)no1	6.67% (active)
CCCN(CCC)S(=O)(=O)c1ccc(C(=O)NNC(=O)c2cc(OC)c(OC)c(OC)c2)cc1	-5.35%
O=C(CN1CCN(S(=O)(=O)c2cc(Cl)ccc2Cl)CC1)c1ccc(O)c(O)c1	-1.99%
CCCCn1c(N)c(N(CCOC)C(=O)c2sc3ccccc3c2Cl)c(=O)[nH]c1=O	-2.36%
COc1ccc2oc(N)c(C=O)c(=O)c2c1	-3.18%
Brc1ccc(Nc2c3c(nc4ncnn24)CCC3)cc1	-14.2%
CCC(=O)Nc1cccc(NC(=O)CSc2nnnn2C2CCCC2)c1	-7.7%
COc1ccc(CN2CCOC2=O)cc1OC	-6.78%
